According to PubChem BioAssay AID1458 (National Center for Advancing Translational Sciences (NCATS), 2008):
In all, about 210,000 compounds went through this assay and about 5,900 (2.8%) were called active. About 5% were inconclusive and are not listed. This is one part of a sample in which actives are shown more often than they occur. The call rests on the fitted dose curve; in most records, active means well fitted activation curve with a large enough effect; inconclusive means small, poorly fitted or top-dose-only effect; inactive means no such curve, though single readings can be large or run the other way.

Test: qHTS Assay for Enhancers of SMN2 Splice Variant Expression; further: nearly all actives have a fitted effect of over 55% in size; on activity change, positive = activation: % of control where 0% means no effect
Conditions: HEK293 SMN2-luciferase splicing reporter, luminescence, 30-36 h; series mostly up to 46.1 µM; activity change, positive = activation: at the top concentration
In short: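 HEK293 cells carry an SMN2 minigene-luciferase reporter in which exon 7 inclusion puts luciferase in frame. Cells were seeded at 2000 cells/well, attached for 10-12 hours, then exposed to compounds for 30-36 hours at 37C before ONE-Glo luminescence.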
Potency means the concentration at half of the fitted maximal effect.

| SMILES | activity change, positive = activation | Potency |
| --- | --- | --- |
| Cc1nn(C(=O)c2ccoc2C)c(N)c1-c1ccccc1 | – | 12.6 µM (active) |
| Cc1cccc2c1N(CCOc1ccccc1)C(=O)C2=O | -9.26% (inactive) | – |
| Cn1c(=NC(=O)CSCC(=O)N2CCCCC2)sc2ccccc21 | 4.56% (inactive) | – |
| Cc1cc(N2CCCC2)n2nc(C)c(-c3ccccc3)c2n1 | – | 11.2 µM (active) |
| Cc1cccc(N2CCN(c3c(CN4CCCC4)c(=O)oc4ccccc34)CC2)c1C | -9.24% (inactive) | – |
| O=C(CSc1ccsc1[N+](=O)[O-])N1CCCCC1 | 4.74% (inactive) | – |
| Cc1cc(C)cc(NC(=O)CSc2oc(-c3ccccc3)nc2S(=O)(=O)c2ccc(Cl)cc2)c1 | 0.788% (inactive) | – |
| O=C(NCc1ccc(F)cc1)c1ccc2nc(N3CCCCC3)sc2c1 | – | 4.47 µM (active) |
| O=C(OCc1ccc([N+](=O)[O-])cc1)c1ccccn1 | 1.36% (inactive) | – |
| CCOC(=O)c1c(C)[nH]c(C(=O)NCc2ccccc2OC)c1C | – | 10 µM (active) |
| COc1ccc(C)cc1Nc1nc(-c2c(C)[nH]c3ccccc23)cs1 | 14% (inactive) | – |
| O=C(Nc1cc(C(F)(F)F)ccc1Cl)c1cc2nc(-c3ccc4c(c3)OCO4)cc(C(F)(F)F)n2n1 | -0.044% (inactive) | – |
| COc1ccc(C(=O)n2nc(-c3ccc(Cl)cc3)nc2N)cc1OC | – | 25.1 µM (active) |
| COc1ccc(-c2csc(N3CCN(Cc4ccc5c(c4)OCO5)CC3)n2)cc1 | -26% (inactive) | – |
| Cc1ccc(-c2nnc3c4ccccc4c(C)nn23)cc1NC(=O)c1cccc(Br)c1 | -0.0665% (inactive) | – |
| CCOc1ccc(Nc2oc(/C=C/c3ccc(F)cc3)nc2C#N)cc1 | -3.75% (inactive) | – |
| CCc1ccccc1NC(=O)c1cc(-c2ccc3c(c2)OCO3)on1 | 2.35% (inactive) | – |
| c1ccc(-c2cn3cccnc3n2)cc1 | 5.81% (inactive) | – |
| CCN(C(=O)c1sc2cc(OC)ccc2c1Cl)c1ccccc1 | -48.3% (inactive) | – |
| O=C(/C=C\c1cn(-c2ccccc2)nc1-c1cccs1)N1CCOCC1 | 26.2% (inactive) | – |
| Cc1cccc(C(=O)N2CCCN(C(=O)c3cccc(C)c3)CC2)c1 | -9.38% (inactive) | – |
| c1c2c(cc3sc(N4CCCCC4)nc13)OCCO2 | – | 0.501 µM (active) |
| CC1=C(C(=O)OCC2CCCCC2)C(c2c(F)cccc2Cl)CC(=O)N1 (configuration not stated) | -17.8% (inactive) | – |
| O=C(NCCC1=CCCCC1)c1ccc2c(c1)N(Cc1ccccc1F)C(=O)c1ccccc1S2(=O)=O | 9.24% (inactive) | – |

| SMILES | activity change, positive = activation | Potency |
| --- | --- | --- |
| COc1ccccc1-c1nnc(SCC(=O)Nc2cc(C)on2)o1 | -3.86% (inactive) | – |
| COc1ccc(C)cc1N(CC(=O)N1CCC(C)CC1)S(=O)(=O)c1ccc(C)cc1 | -6.31% (inactive) | – |
| Cn1c(=O)c2sccc2n2c(CCC(=O)NCc3ccccc3Cl)nnc12 | 1.76% (inactive) | – |
| O=C(NCc1cccs1)c1ccc2c(c1)ncn2C1CCCC1 | -4.28% (inactive) | – |
| CC(C)c1ccc2oc(-c3cc(NC(=O)c4cccs4)ccc3Cl)nc2c1 | -26.1% (inactive) | – |
| CCCc1nnc(NC(=O)c2cc(OC)cc(OC)c2)s1 | 0.792% (inactive) | – |
| CSc1ccc(CCNC(=O)c2cnn(-c3ccccc3)c2-n2cccc2)cc1 | -6.66% (inactive) | – |
| Clc1ccc(Nc2nc(-c3cccs3)cs2)nc1 | – | 14.1 µM (active) |
| COc1cccc(-c2nc(CS(=O)(=O)CC(=O)NCCc3ccc(OC)c(OC)c3)c(C)o2)c1 | -49.1% (inactive) | – |
| Cc1cc(-c2ccccc2)n2nc(-c3ccccc3)cc2n1 | -3.97% (inactive) | – |
| Cc1ccc(-n2c(C)cc(C(=O)CN3C(=O)C(=O)N(C4CCCC4)C3=O)c2C)cc1 | -21.9% (inactive) | – |
| CCC(=O)N1N=C(c2ccc(OC)cc2)CC1c1cn(-c2ccccc2)nc1-c1cccs1 (configuration not stated) | -8.72% (inactive) | – |
| CCOc1cc(C2c3c(-c4ccc(Br)cc4)n[nH]c3C(=O)N2c2ccc(Cl)cc2)ccc1O (configuration not stated) | -31.4% (inactive) | – |
| O=C(OCc1ccc(Br)cc1)c1cccc(-c2nnc(-c3ccccc3)o2)c1 | – | 2.24 µM (active) |
| c1ccc2sc(NN=C3CCCC3)nc2c1 | – | 3.16 µM (active) |
| NC(=O)c1sc(-c2ccsc2)cc1N | 14.9% (inactive) | – |
| CCS(=O)(=O)n1nc(-c2ccccc2)nc1SCc1ccccc1 | – | 22.4 µM (active) |
| COc1ccc(/C=C/c2noc(-c3ccccc3O)n2)cc1OC | 0.349% (inactive) | – |
| COc1ccc(-c2cc(NCc3ccc(F)cc3)n3cnnc3n2)cc1 | -6.89% (inactive) | – |
| COc1cccc(OCCCN2CCCCCC2)c1 | -9.69% (inactive) | – |
| Cc1c(C=O)n(C)n(-c2ccccc2)c1=O | 22.8% (inactive) | – |
| c1ccc(-c2ccccc2OCCN2CCCCC2)cc1 | -8.62% (inactive) | – |
| Cc1cc(C)cc(NC(c2nnc(-c3cccc(F)c3)o2)c2ccc(F)cc2Cl)c1 (configuration not stated) | -3.55% (inactive) | – |
| COc1ccc(N2CCN(C(=O)c3cn(C)c4ccc(S(=O)(=O)N5CCOCC5)cc4c3=O)CC2)cc1 | -4.72% (inactive) | – |

| SMILES | activity change, positive = activation | Potency |
| --- | --- | --- |
| Cc1ccccc1CSCC(=O)NC(=O)NC(C)(C)C | 10.4% (inactive) | – |
| CC(=O)Nc1ccn(Cc2c(F)cccc2Cl)n1 | 1.25% (inactive) | – |
| FC(F)Oc1ccc(NC(=S)NCc2ccco2)cc1Cl | 22.7% (inactive) | – |
| CCOc1ccc(-n2c(C)nc3c(cnn3-c3ccc(C)cc3)c2=O)cc1 | 8.1% (inactive) | – |
| Cc1c(NC(=O)Nc2ccccc2)cccc1[N+](=O)[O-] | -7.61% (inactive) | – |
| CC(C)C12CN3CC(C(C)C)(CN(C1)C3c1ccc(OCc3ccccc3)cc1)C2=O (configuration not stated) | 1.12% (inactive) | – |
| CC(=O)c1nn(-c2cccc(Br)c2)cc1C(=O)c1cccc2ccccc12 | -21.6% (inactive) | – |
| CCOC(=O)c1c(-c2ccc(OC)cc2)oc2ccc(OCc3ccc(C(=O)OC)cc3)cc12 | -6.6% (inactive) | – |
| Cc1ccccc1NC(=O)NNC(=O)OC(C)(C)C | 20.2% (inactive) | – |
| Cc1cc(NC(=O)c2cccc(Cl)c2)ccc1-c1cc2ccccc2oc1=O | -3.74% (inactive) | – |
| COc1ccc(C(=O)Cc2cnn(-c3ccccc3)c2)c(O)c1 | – | 17.8 µM (active) |
| COc1ccccc1-c1cc2nc(C)c(CCC(=O)NC3CCCCC3)c(C)n2n1 | -6.73% (inactive) | – |
| CCCOc1ccccc1-c1nc(SCCC(=O)O)n[nH]1 | – | 7.08 µM (active) |
| Cc1ccc(Cc2nc(-c3cccc(C)c3)no2)cc1 | – | 11.2 µM (active) |
| O=S(=O)(c1ccc(C2CCCCC2)cc1)N1CCN(c2ccc(Cl)c(Cl)c2)CC1 | -6.14% (inactive) | – |
| COc1ccc(CNC(=O)Cc2coc3ccc(C(C)C)cc23)cc1 | -4.8% (inactive) | – |
| Cc1nc(SCC(=O)N2CCN(c3ccccc3)CC2)[nH]c(=O)c1C | 7.64% (inactive) | – |
| Cc1ccc(N)cc1-n1c(C)ccc1C | – | 28.2 µM (active) |
| COc1ccc(OCCCC(=O)NCCc2ccccc2)cc1 | -4.84% (inactive) | – |
| N#Cc1ccc(OCc2nnc(-c3ccc([N+](=O)[O-])cc3)o2)cc1 | 7.74% (inactive) | – |
| C/C(=N/NC(=O)CCc1ccccc1)c1ccco1 | -2.85% (inactive) | – |
| COc1ccc(-c2noc(CSc3ccc(C)cc3)n2)cc1 | -14.2% (inactive) | – |
| CC(NC(=O)c1cc(-c2ccccc2)on1)c1ccccc1 (configuration not stated) | -1.13% (inactive) | – |
| O=C1OC(C(=O)Nc2cccc(Br)c2)Cc2ccccc21 (configuration not stated) | 0.983% (inactive) | – |
